A short description of test [1]: NCI Yeast Anticancer Drug Screen. Data for the rad50 strain (AID 155).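 Further: 0% = growth of vehicle-only cultures of the same strain.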 Conditions: S. cerevisiae rad50 strain growth inhibition, stronger effect = higher value. Summed up:
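DNA repair mutant yeast, compound exposure, growth read-out; inhibition is taken relative to vehicle.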

The nature of test [2]: NCI Yeast Anticancer Drug Screen. Data for the mec2-1 strain (AID 157). As to conditions: S. cerevisiae mec2-1 strain, stronger effect = higher value. Summed up: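 Cells of the genetically defined mec2-1 yeast strain are incubated with test compound. Inhibition of growth is calculated against vehicle-treated controls.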
The nature of test [3]: NCI Yeast Anticancer Drug Screen. Data for the sgs1 mgt1 strain (AID 161).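 Further: 0% = growth of cultures given vehicle only.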 As to conditions: S. cerevisiae sgs1 mgt1 strain, stronger effect = higher value. Put shortly: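 Test agents were incubated with a DNA-repair-mutant yeast strain. Growth was then read and compared against vehicle-treated controls.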
Test [4] can be described thus: NCI Yeast Anticancer Drug Screen. Data for the cln2 rad14 strain (AID 165).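 Further: 0% = growth equal to vehicle treated cultures.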 Conditions: S. cerevisiae cln2 rad14 strain, stronger effect = higher value. Summed up:
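The screen exposed genetically defined yeast (cln2 rad14) to test compounds and scored growth inhibition relative to vehicle-treated controls.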

Test [5] can be described thus: NCI Yeast Anticancer Drug Screen. Data for the bub3 strain (AID 167). As to conditions: S. cerevisiae bub3 mutant strain, stronger effect = higher value. Summed up: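 In this screen, a yeast mutant lacking normal mitotic checkpoint function is challenged with compound. Relative growth versus vehicle gives the inhibition value.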
Test [6] can be described thus: NCI Yeast Anticancer Drug Screen. Data for the mlh1 rad18 strain (AID 175). Conditions: S. cerevisiae mlh1 rad18 strain growth inhibition, stronger effect = higher value. Summed up: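 Compound-treated yeast growth, normalised to vehicle controls. Strain bears defined DNA repair mutations.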
Setting [7] is: at 5.0 µM (retest, dose inferred, filed as 0.5).
Setting [8] is: at 50.0 µM (retest, dose inferred, filed as 5.0).

The panel holds about 79,000 compounds, 15% with a hit somewhere; the sample as a whole holds those more often. A number with no mark means an inactive call. Calls of active or inactive are those of the source. No stated cut-off is given here; in the data, active means growth inhibition above about 70%; inactive means the rest.

For `O=C1c2cccc(O)c2C(=O)c2c(OC3OC(CO)C(O)C(O)C3O)cccc21` (configuration not stated), the growth inhibition in test [1] (setting [7]) is 6%; in test [1] (setting [8]), 68%; in test [1] (at 50.0 µM), 76.8% (active); in test [2] (setting [7]), 10%; in test [2] (setting [8]) it was 48%; in test [2] (at 50.0 µM), 24.5%. For the same compound, the growth inhibition in test [3] (setting [7]) was 4%; in test [3] (setting [8]), 52%; in test [3] (at 50.0 µM) it was 78% (active); in test [4] (setting [7]), 16%; in test [4] (setting [8]) it was 59%; in test [4] (at 50.0 µM), 34.4%. In addition, the growth inhibition is 6% in test [5] (setting [7]); 60% in test [5] (setting [8]); 74.8% (active) in test [5] (at 50.0 µM); -7% in test [6] (setting [7]); 62% in test [6] (setting [8]); 47.5% in test [6] (at 50.0 µM).

For the compound `Cc1cccc(N2C(c3ccccc3)c3ccc(C)cc3NS2=O)c1` (configuration not stated), the growth inhibition in test [1] (setting [7]) was 2%; in test [1] (setting [8]) it was -1%; in test [1] (at 50.0 µM) it was 98.7% (active); in test [2] (setting [7]), 2%; in test [2] (setting [8]), -2%; in test [2] (at 50.0 µM) it was 98.8% (active). For the same compound, the growth inhibition in test [3] (setting [7]) is 1%; in test [3] (setting [8]), -2%; in test [3] (at 50.0 µM), 99.1% (active); in test [4] (setting [7]), 1%; in test [4] (setting [8]), 1%; in test [4] (at 50.0 µM), 98.7% (active). The growth inhibition was -2% in test [5] (setting [7]); -1% in test [5] (setting [8]); 99.2% (active) in test [5] (at 50.0 µM); -4% in test [6] (setting [7]); -7% in test [6] (setting [8]); 99.2% (active) in test [6] (at 50.0 µM).

With `Cc1cc(=O)c2cc(N=Cc3ccc([N+](=O)[O-])o3)ccc2o1`, the growth inhibition is -1% in test [1] (setting [7]); 72% (active) in test [1] (setting [8]); 74.9% (active) in test [1] (at 50.0 µM); -10% in test [2] (setting [7]); 23% in test [2] (setting [8]); 17.9% in test [2] (at 50.0 µM). Besides, the growth inhibition is -6% in test [3] (setting [7]); 54% in test [3] (setting [8]); 42.6% in test [3] (at 50.0 µM); 0% in test [4] (setting [7]); 10% in test [4] (setting [8]); 21.2% in test [4] (at 50.0 µM). Moreover, the growth inhibition was -4% in test [5] (setting [7]); 6% in test [5] (setting [8]); 6.1% in test [5] (at 50.0 µM); 10% in test [6] (setting [7]); 49% in test [6] (setting [8]); 40% in test [6] (at 50.0 µM).

Consider `CCCCCCCCCCCC(N)c1ccccc1` (configuration not stated), for which the growth inhibition in test [1] (setting [7]) was 99% (active); in test [1] (setting [8]) it was 99% (active); in test [1] (at 50.0 µM) it was 99.5% (active); in test [2] (setting [7]), 99% (active); in test [2] (setting [8]) it was 99% (active); in test [2] (at 50.0 µM), 99.5% (active). The growth inhibition in test [3] (setting [7]) was 99% (active); in test [3] (setting [8]), 99% (active); in test [3] (at 50.0 µM), 99.2% (active); in test [4] (setting [7]), 99% (active); in test [4] (setting [8]), 99% (active); in test [4] (at 50.0 µM), 99.1% (active). In addition, the growth inhibition was 99% (active) in test [5] (setting [7]); 99% (active) in test [5] (setting [8]); 99.2% (active) in test [5] (at 50.0 µM); 99% (active) in test [6] (setting [7]); 99% (active) in test [6] (setting [8]); 99.5% (active) in test [6] (at 50.0 µM).

`Cc1ccc(S(=O)(=O)Nn2c(S)c(C#N)c(-c3ccc(Cl)cc3)c(C#N)c2=O)cc1`: the growth inhibition was 29% in test [1] (setting [7]); 73% (active) in test [1] (setting [8]); 55.6% in test [1] (at 50.0 µM); 17% in test [2] (setting [7]); 66% in test [2] (setting [8]); 75.2% (active) in test [2] (at 50.0 µM). The growth inhibition in test [3] (setting [7]) was 19%; in test [3] (setting [8]), 91% (active); in test [3] (at 50.0 µM) it was 81.8% (active); in test [4] (setting [7]), 40%; in test [4] (setting [8]), 56%; in test [4] (at 50.0 µM) it was 32.4%. The growth inhibition in test [5] (setting [7]) is 45%; in test [5] (setting [8]), 79% (active); in test [5] (at 50.0 µM), 65.9%; in test [6] (setting [7]), 24%; in test [6] (setting [8]), 56%; in test [6] (at 50.0 µM), 73.8% (active).

In the case of `COc1ccc2nc3cccc([N+](=O)[O-])c3c(NCCN(C)C)c2c1`, the growth inhibition in test [1] (setting [7]) is 86% (active); in test [1] (setting [8]) it was 95% (active); in test [1] (at 50.0 µM) it was 80% (active); in test [2] (setting [7]), 95% (active); in test [2] (setting [8]), 98% (active); in test [2] (at 50.0 µM) it was 88.5% (active). The growth inhibition was 87% (active) in test [3] (setting [7]); 74% (active) in test [3] (setting [8]); 84.5% (active) in test [3] (at 50.0 µM); 92% (active) in test [4] (setting [7]); 97% (active) in test [4] (setting [8]); 83% (active) in test [4] (at 50.0 µM). Besides, the growth inhibition in test [5] (setting [7]) was 36%; in test [5] (setting [8]), 96% (active); in test [5] (at 50.0 µM), 82.2% (active); in test [6] (setting [7]) it was 92% (active); in test [6] (setting [8]), 97% (active); in test [6] (at 50.0 µM), 79.6% (active).

With `COC(=O)C1=C(C(=O)OC)C2C(C)=CC(C)=CN2C(C(=O)OC)=C1C(=O)OC` (configuration not stated), the growth inhibition in test [1] (setting [7]) was -1%; in test [1] (setting [8]), -7%; in test [1] (at 50.0 µM), 11.2%; in test [2] (setting [7]), 0%; in test [2] (setting [8]), 2%; in test [2] (at 50.0 µM) it was 5.8%. Moreover, the growth inhibition in test [3] (setting [7]) was -10%; in test [3] (setting [8]), 4%; in test [3] (at 50.0 µM) it was 2.3%; in test [4] (setting [7]) it was -2%; in test [4] (setting [8]) it was -5%; in test [4] (at 50.0 µM), 74.3% (active). Besides, the growth inhibition in test [5] (setting [7]) is 2%; in test [5] (setting [8]) it was -3%; in test [5] (at 50.0 µM), -6.7%; in test [6] (setting [7]) it was -4%; in test [6] (setting [8]), -4%; in test [6] (at 50.0 µM), 25.4%.

Consider `CCCC(C)OC(=O)Nc1cccc(Cl)c1` (configuration not stated), for which the growth inhibition in test [1] (setting [7]) was -15%; in test [1] (setting [8]), 3%; in test [1] (at 50.0 µM), 98.4% (active); in test [2] (setting [7]) it was -4%; in test [2] (setting [8]), -7%; in test [2] (at 50.0 µM) it was 98.2% (active). Further, the growth inhibition is -2% in test [3] (setting [7]); -10% in test [3] (setting [8]); 98.9% (active) in test [3] (at 50.0 µM); -29% in test [4] (setting [7]); -1% in test [4] (setting [8]); 97.9% (active) in test [4] (at 50.0 µM). The growth inhibition in test [5] (setting [7]) was -21%; in test [5] (setting [8]), 1%; in test [5] (at 50.0 µM), 97.5% (active); in test [6] (setting [7]) it was -20%; in test [6] (setting [8]), 16%; in test [6] (at 50.0 µM), 97.6% (active).

As to `CC(/C=C/c1cccc(C)c1)=N\NC(N)=S`, the growth inhibition in test [1] (setting [7]) was 14%; in test [1] (setting [8]), 41%; in test [1] (at 50.0 µM), 30.4%; in test [2] (setting [7]) it was 12%; in test [2] (setting [8]) it was 38%; in test [2] (at 50.0 µM) it was 53.4%. The growth inhibition was 16% in test [3] (setting [7]); 34% in test [3] (setting [8]); 86.2% (active) in test [3] (at 50.0 µM); 1% in test [4] (setting [7]); 11% in test [4] (setting [8]); 38.6% in test [4] (at 50.0 µM). The growth inhibition is 20% in test [5] (setting [7]); 26% in test [5] (setting [8]); 81.1% (active) in test [5] (at 50.0 µM); 23% in test [6] (setting [7]); 38% in test [6] (setting [8]); 80.5% (active) in test [6] (at 50.0 µM).

For the origin of these results see PubChem BioAssay (NCI).
